This is one part of the list. The source made the active and inactive calls.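 How the source made its calls: active means average activation exceeds primary screen hit cutoff (cut at about 21% in these data); inactive means the rest.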

The test deals with Vasopressin V1a receptor (Homo sapiens) (UniProt P37288). Kind of test: V1a receptor agonists, calcium signal, confirmation, Fluo-8 calcium fluorescence, CHO-V1R cells (AID 434964).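 Further: peak over basal fluorescence ratio during a 100 s FLIPR read; 0% = DMSO only wells and 100% = 3 nM vasopressin wells.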 The settings on record: agonist, at 3 µM, stronger effect = higher value.
Sequence of Vasopressin V1a receptor (Homo sapiens) (P37288 whole entry, looked up): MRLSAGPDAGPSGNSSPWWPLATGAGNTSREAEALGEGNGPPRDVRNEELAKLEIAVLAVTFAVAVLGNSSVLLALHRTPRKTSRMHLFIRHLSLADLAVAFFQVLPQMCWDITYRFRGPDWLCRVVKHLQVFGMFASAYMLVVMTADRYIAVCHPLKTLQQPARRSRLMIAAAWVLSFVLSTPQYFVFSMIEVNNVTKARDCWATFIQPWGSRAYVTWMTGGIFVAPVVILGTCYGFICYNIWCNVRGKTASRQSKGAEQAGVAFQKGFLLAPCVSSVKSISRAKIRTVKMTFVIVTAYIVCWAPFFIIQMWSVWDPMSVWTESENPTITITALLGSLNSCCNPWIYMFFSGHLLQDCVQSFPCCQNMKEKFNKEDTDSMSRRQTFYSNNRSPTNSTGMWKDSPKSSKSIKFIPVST
In the case of `Cc1cc(C)c(/C=C2\C(=O)Nc3ccccc32)[nH]1`, the activation is 40.5% (active).

Consider `O=C(CN1CCN(c2cccc(Cl)c2)CC1)Nc1ccc(S(=O)(=O)N2CCOCC2)cc1`, for which the activation was 3.06% (inactive). Next, `O=C(c1ccccc1)c1ccc(OCC(O)CN2CCCC2)cc1` (stereo not drawn): -0.08% (inactive). Next, `O=c1c2cc(Br)ccc2nc(-c2cccc(Cl)c2)n1O`: 31.8% (active); `CCN(CC)c1ccc(/C=N/NC(=O)c2cnccn2)c(O)c1`: 10.5% (inactive); `CC1(C)S[C@@H]2[C@H](N=CN3CCCCCC3)C(=O)N2[C@H]1C(=O)O`: 0.2% (inactive). Next, `CCN(CC)c1ccc2cc(C(N)=O)/c(=N\NC(=O)c3ccncc3)oc2c1`: 21.7% (active); `Fc1cccc(Cl)c1COc1ccc(-c2nnco2)cc1`: 2.1% (inactive).

Source of the values: PubChem BioAssay AID434964 (The Scripps Research Institute Molecular Screening Center, 2010).
